Laboratory results taken from ChEMBL document CHEMBL3988442, “University of Dundee, Small-Polar-MMV Screening Library” (2021).

Key:
[1] = target: T1, Aspartate--tRNA(Asp/Asn) ligase (Mycobacterium tuberculosis (strain ATCC 25618 / H37Rv)) (UniProt P9WFW3); experiment: Assay for Asp RNA synthetase-1 from Mycobacterium tuberculosis; format: functional; design: scale not given: direction of the effect not stated beside the values; conditions: 30 µM; also: in the data most compounds retested in dose-response had high values
T1 sequence (whole entry): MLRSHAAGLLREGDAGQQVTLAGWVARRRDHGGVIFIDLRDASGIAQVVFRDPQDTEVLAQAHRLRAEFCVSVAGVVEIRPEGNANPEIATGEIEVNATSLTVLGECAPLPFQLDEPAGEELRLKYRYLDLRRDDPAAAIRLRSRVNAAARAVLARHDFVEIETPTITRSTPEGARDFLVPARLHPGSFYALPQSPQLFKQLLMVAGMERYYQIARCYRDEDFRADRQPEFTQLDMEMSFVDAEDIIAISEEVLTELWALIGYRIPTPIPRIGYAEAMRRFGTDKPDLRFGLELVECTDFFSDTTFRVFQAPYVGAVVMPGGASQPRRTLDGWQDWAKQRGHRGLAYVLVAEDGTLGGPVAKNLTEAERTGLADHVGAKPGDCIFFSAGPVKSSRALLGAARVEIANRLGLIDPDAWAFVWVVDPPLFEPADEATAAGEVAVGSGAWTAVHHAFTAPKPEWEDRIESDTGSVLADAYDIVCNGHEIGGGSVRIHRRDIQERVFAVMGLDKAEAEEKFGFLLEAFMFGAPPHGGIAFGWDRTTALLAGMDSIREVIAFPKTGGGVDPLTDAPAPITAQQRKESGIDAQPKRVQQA

[2] = target: Shiga toxin 2 (Escherichia coli O157:H7) (UniProt P09385+P09386); experiment: E. coli 0.157:H7 Shiga Toxin SOP - stx2 screening assay; format: functional; design: scale not given: direction of the effect not stated beside the values; conditions: 30 µM

SMILES	Percent Effect [1] [%]	Percent Effect [2] [%]
Cc1ccccc1C1CCCN1C(=O)CN1CC2(CCNCC2)OC1=O (centres undefined)	3.25	2.84
CCn1c(C)nnc1CN(C)C1CCN(Cc2nccn2C)C1 (centres undefined)	1.34	-37.8
Cc1nc(C)n(CC2CCCN2CC(=O)NCCc2ccccc2)n1 (centres undefined)	-7.16	-6.86
O=c1nc(SCc2cccnc2)c2c(n1CCO)CCC2	-12	13.4
Cc1csc(NC(=O)CN(C)CC2CCCN2c2cccnn2)n1 (centres undefined)	3.48	-23.1
Cc1cccc2[nH]c(C3CCN(C(=O)c4ccnn4C)CC3)nc12	-0.0892	-69.6
Cc1c(F)cc(C(=O)O)cc1S(=O)(=O)Nc1ccc2c(c1)OCCO2	2.32	10.9
O=C(c1cccc2c1OCO2)N1CCCC(n2cccn2)C1 (centres undefined)	-0.706	17.8
O=C(O)c1coc(COc2cccc(F)c2)n1	-2.21	-2.73
Cc1[nH]ccc1C(=O)N1CCCC(c2nccn2Cc2cscn2)C1 (centres undefined)	-2.28	4.58
CCn1ccnc1CN1CCN(C(C)C(=O)NC2CCCCC2)CC1 (centres undefined)	-1.01	22
Cn1cccc1C(=O)N1CCCC2(CCN(CCN3CCCC3)C2=O)C1 (centres undefined)	-3.77	-30.4
Cn1ncc2c(=O)[nH]c(CN3CCCC3c3cccs3)nc21 (centres undefined)	-0.799	3.97
COC(=O)CC(c1cnn(C)c1)c1oc(C)cc(=O)c1O (centres undefined)	-0.166	-13.2
O=C(c1ccco1)N1CCC2(CC1)C(=O)NCCN2CC1CC1	10.6	-10.1
CS(=O)(=O)NCC1CCCN(C(=O)COCC(F)(F)F)C1 (centres undefined)	-4.43	-24
Cc1cc2c(=O)n3c(nc2s1)CCN(Cc1ccncc1)CC3	-2.01	-22.9
